KB-3-1 cytotox: kills parental KB-3-1 adenocarcinoma cells; 400,000 tested, 1.4% active; KB-3-1 viability, CellTiter-Glo ATP luminescence, 72 h; Potency, µM (top dose mostly 46.1 µM), hits mostly cytotoxic; also: nearly all actives have a fitted effect of over 60% in size
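Cytotoxicity in the drug-sensitive parental line KB-3-1 was scored as loss of CellTiter-Glo luminescence following 72 h incubation with compound. Values come from curve fitting of normalized concentration-response data.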
DT40 TDP1 no CPT: qHTS for Inhibitors of human tyrosyl-DNA phosphodiesterase 1 (TDP1): qHTS in cells in absence of CPT; Potency, µM (highest dose often 46.2 µM), without a hit: at the highest dose activity change, negative = growth inhibition, usual class: inhibitors; AID 686978, 2013; 420,000 tested, 15% active; DT40 Tdp1-/- hTDP1 cells, no CPT, ATP luminescence, 48 h; also: nearly all actives have a fitted effect of over 55% in size
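Chicken DT40 Tdp1-/- cells stably complemented with human TDP1 were seeded at 400 cells/well with DMSO in place of 20 nM camptothecin. After compound pinning, cells grew at least 48 hr at 37 °C; viability read by CellTiter-Glo luminescence.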
HT1080 IDH1KD tx: HT-1080 IDH1 knockdown cell toxicity (counter line); HT-1080 IDH1 knockdown viability, ATP luminescence, 48 h; Potency, µM (doses to about 46.1 µM), for the others: at the top dose activity, negative = toxicity, most hits filed as cytotoxic; 360,000 tested, 2% active; AID 686971;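 also: 0% = DMSO wells and -100% = cell-free medium wells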
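% activity derives from luminescence (CellTiter-Glo), normalised to DMSO and no-cell wells. HT-1080-IDH1KD cells, 750/well, had 48 h compound exposure at 37 °C.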
HT1080-NT tox: kills 2HG-producing HT-1080-NT fibrosarcoma cells; 360,000 tested, 1.6% active; Potency, µM (series often up to 46.1 µM), for the others: top-dose activity, negative = less viability, actives largely listed as cytotoxic; HT-1080-NT fibrosarcoma viability, CellTiter-Glo ATP luminescence, 48 h;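 also: NT is the 2HG producing partner of a matched IDH1 knockdown line; 0% = DMSO-treated cells and -100% = media-only wells without cells; nearly all actives have a fitted effect of over 55% in size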
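Fibrosarcoma NT cells, 750 per well in 5% FBS RPMI, were exposed to compound for 48 hours. Viability: CellTiter-Glo luminescence.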
TDP1 cell CPT: DT40-hTDP1 cell growth loss with CPT; chicken DT40 Tdp1-/-;hTDP1 cells + 20 nM CPT, ATP luminescence, 48 h; Potency, µM (top dose mostly 46.2 µM), inactives show top-dose activity change, negative = growth inhibition, most hits filed as inhibitors; 420,000 tested, 12% active; AID 686979; also: nearly all actives have a fitted effect of over 55% in size
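Cell growth measured by CellTiter-Glo luminescence after a minimum 48 h, 37 C compound exposure with 20 nM CPT in Tdp1-knockout DT40 cells stably expressing hTDP1, seeded 400/well; qHTS titration format.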
KB-V1 cytotox: KB-V1 MDR subline cytotoxicity. AID 1347076. Potency, µM (doses to about 46.1 µM), actives largely listed as cytotoxic. KB-V1 MDR cells viability, CellTiter-Glo, 72 h. 400,000 tested, 3.4% active; also: nearly all actives have a fitted effect of over 60% in size
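In this primary screen, KB-V1 cells overexpressing P-gp are incubated with library compounds (lowest to highest concentration) for 72 h at 37 degrees C before a luminescent ATP viability read.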
* marks the source's active call; other numbers are inactive results. Compounds with a hit are over-represented: about 19% of the library has one in this group of screens. Calls follow the shape of the dose curve; as a rule, active = well fitted curve in the direction sought with a large enough effect; inconclusive = small, poorly fitted or top-dose-only effect, or another doubt; inactive = no such curve, though single readings can be large; an effect the other way counts as inactive or inconclusive. Unless noted, % is scaled to controls: 0 for no effect and ±100 for the full control effect; potency is read from the fitted curve at half-maximal effect.

For COc1cc(N)c(N)cc1OC the results were KB-3-1 cytotox inactive, DT40 TDP1 no CPT inconclusive, TDP1 cell CPT inconclusive and KB-V1 cytotox inactive.
Screening CC(=O)N1CCc2cc(S(=O)(=O)N3c4ccccc4CC3C)ccc21 (centres undefined) returned KB-3-1 cytotox inconclusive, DT40 TDP1 no CPT 13µM*, HT1080 IDH1KD tx inconclusive, HT1080-NT tox inconclusive, TDP1 cell CPT 11.6µM* and KB-V1 cytotox inconclusive.
Screening Cc1cc(C)cc(NC2=C(N)C(=O)c3ccccc3C2=O)c1 returned KB-3-1 cytotox inactive, DT40 TDP1 no CPT 14.0%, HT1080 IDH1KD tx 6.0%, HT1080-NT tox 1.3%, TDP1 cell CPT inconclusive and KB-V1 cytotox inactive.
COc1ccc2c(c1OC)C(=O)OC2c1ccc(O)cc1 (centres undefined) was read as KB-3-1 cytotox inactive, DT40 TDP1 no CPT 12.6µM*, TDP1 cell CPT 17.8µM* and KB-V1 cytotox inactive.
CC(O)(c1ccc(F)c(F)c1)c1nc(-c2ccccc2)cs1 (centres undefined) was read as KB-3-1 cytotox inactive, DT40 TDP1 no CPT 13µM*, HT1080 IDH1KD tx inconclusive, HT1080-NT tox inconclusive, TDP1 cell CPT inconclusive and KB-V1 cytotox inactive.
Screening O=C(COc1cccc(Br)c1)Nc1ccc(N2CCOCC2)cc1N1CCOCC1 returned KB-3-1 cytotox inactive, DT40 TDP1 no CPT inconclusive, HT1080 IDH1KD tx 13.0%, HT1080-NT tox inconclusive, TDP1 cell CPT 18.4µM* and KB-V1 cytotox inactive.
For O=C(O)c1cccc(-n2cnc3cccnc32)c1 the results were DT40 TDP1 no CPT -11.9% and TDP1 cell CPT -0.9%.
For Cc1cc(C(=O)N2CCCC(N3CCN(c4cccc(C(F)(F)F)c4)CC3)C2)no1 (centres undefined) the results were DT40 TDP1 no CPT 16.4µM*, HT1080 IDH1KD tx 9.7%, HT1080-NT tox 7.8% and TDP1 cell CPT inconclusive.
Cc1ccc(Cn2ccc(NC(=O)c3cc(-c4ccc(Cl)cc4)on3)n2)cc1 was read as KB-3-1 cytotox inactive, DT40 TDP1 no CPT -16.1%, HT1080 IDH1KD tx 6.6%, HT1080-NT tox 10.7%, TDP1 cell CPT -26.8% and KB-V1 cytotox inactive.
Screening COc1ccc(-c2cc(C(=O)NC3CCCC3)c3ccccc3n2)cc1 returned KB-3-1 cytotox inactive, DT40 TDP1 no CPT inconclusive, HT1080 IDH1KD tx -0.9%, HT1080-NT tox 5.1%, TDP1 cell CPT inconclusive and KB-V1 cytotox inactive.
`Cc1cc(S(=O)(=O)Nc2ccc3cn[nH]c3c2)c(C)cc1Cl` gave KB-3-1 cytotox inactive, DT40 TDP1 no CPT 4.61µM*, HT1080 IDH1KD tx inconclusive, HT1080-NT tox -13.0%, TDP1 cell CPT -29.9% and KB-V1 cytotox inconclusive.
For COc1ccc(N2C(=O)CC(N3CCC(O)(c4ccc(Br)cc4)CC3)C2=O)cc1 (centres undefined) the results were KB-3-1 cytotox inactive, DT40 TDP1 no CPT inconclusive, HT1080 IDH1KD tx -0.8%, HT1080-NT tox -2.8%, TDP1 cell CPT 18.4µM* and KB-V1 cytotox inactive.
CCS(=O)(=O)c1ncc(Cl)c(C(=O)NCc2ccc(OC)cc2)n1 was read as DT40 TDP1 no CPT -100.3% and TDP1 cell CPT 1.64µM*.
CC(=O)Nc1cccc(NC(=O)c2ccccc2OCc2ccccc2)c1 was read as KB-3-1 cytotox inactive, DT40 TDP1 no CPT inconclusive, HT1080 IDH1KD tx -12.8%, HT1080-NT tox -6.1%, TDP1 cell CPT inconclusive and KB-V1 cytotox inactive.
`COc1cc(/C=C/[N+](=O)[O-])ccc1OC(=O)/C=C/c1ccc(F)cc1` gave KB-3-1 cytotox inconclusive, DT40 TDP1 no CPT 2.31µM*, HT1080 IDH1KD tx -0.1%, HT1080-NT tox 13.2%, TDP1 cell CPT 3.26µM* and KB-V1 cytotox inactive.
Screening CN(Cc1cn(Cc2cccc(Cl)c2)nn1)C1CN(Cc2cn(Cc3cccc(Cl)c3)nn2)S(=O)(=O)C1 (centres undefined) returned KB-3-1 cytotox inactive, DT40 TDP1 no CPT inconclusive, HT1080 IDH1KD tx -16.3%, HT1080-NT tox -14.3%, TDP1 cell CPT inconclusive and KB-V1 cytotox inconclusive.
Cc1ccc(Oc2ccccc2/C=C2\SC(=O)N(C)C2=O)cc1 was read as KB-3-1 cytotox inactive, DT40 TDP1 no CPT inconclusive, HT1080 IDH1KD tx -17.2%, HT1080-NT tox -29.3%, TDP1 cell CPT -24.3% and KB-V1 cytotox 16.4µM*.
Screening Nc1cccc2c(O)cccc12 returned KB-3-1 cytotox inconclusive, DT40 TDP1 no CPT -11.8%, HT1080 IDH1KD tx -16.0%, HT1080-NT tox -19.2%, TDP1 cell CPT -13.7% and KB-V1 cytotox inconclusive.
For OC(COc1ccc(CN2CCCCO2)cc1)CN1CCCCC1 (centres undefined) the results were KB-3-1 cytotox inconclusive, DT40 TDP1 no CPT -2.0%, HT1080 IDH1KD tx -8.4%, HT1080-NT tox 0.0%, TDP1 cell CPT -0.3% and KB-V1 cytotox inactive.
`CCc1cccc(NC(=O)C(Cc2ccccc2)NS(=O)(=O)c2cccs2)c1` (centres undefined) gave KB-3-1 cytotox inactive, DT40 TDP1 no CPT 18.4µM*, TDP1 cell CPT inconclusive and KB-V1 cytotox inconclusive.
CC1CC(C)CN(C(=O)C2CCN(S(=O)(=O)c3ccc4c(c3)CC(C)N4C(=O)C3CC3)CC2)C1 (centres undefined) was read as KB-3-1 cytotox inactive, DT40 TDP1 no CPT inconclusive, HT1080 IDH1KD tx -5.1%, HT1080-NT tox -17.0%, TDP1 cell CPT 16.4µM* and KB-V1 cytotox inactive.
COc1ccccc1-c1cc(C(=O)N/N=C/c2cccs2)c2ccccc2n1 was read as KB-3-1 cytotox inconclusive, DT40 TDP1 no CPT inconclusive, HT1080 IDH1KD tx inconclusive, HT1080-NT tox -28.2%, TDP1 cell CPT inconclusive and KB-V1 cytotox inactive.
For COc1ccc(OC)c(CN2C(=O)CN(S(C)(=O)=O)CC2(C)C(=O)NCc2ccccc2)c1 (centres undefined) the results were KB-3-1 cytotox inactive, DT40 TDP1 no CPT 1.6%, HT1080 IDH1KD tx 11.8%, HT1080-NT tox 11.5%, TDP1 cell CPT 13.1% and KB-V1 cytotox inactive.
For COc1ccccc1Nc1nn2c(=O)c3ccc(C(=O)NCCc4ccccc4)cc3nc2s1 the results were DT40 TDP1 no CPT 2.91µM* and TDP1 cell CPT 2.31µM*.

High-throughput results: PubChem BioAssay, National Center for Advancing Translational Sciences (NCATS)
